Results: PubChem BioAssay (NCI)
Compounds without any hit were thinned out: in the full panel of roughly 83,000, 20% have a hit.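 Testing used 96-well plates and a 48-hour single-concentration exposure. Example: -40 means 40% of the starting cells died.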 Activity calls are given as the source filed them. The calls were made as follows: active = growth percent below 10; inactive = the rest.

Key:
Test in all cases: NCI-60 one-dose screen, 48 h (100 = growth as untreated, 0 = no growth, -100 = all killed)
K-562 leukemia = details: 10 µM unless noted
MALME-3M melanoma = details: 10 µM unless noted
RXF 393 renal = details: 10 µM unless noted
SF-295 CNS = details: 10 µM unless noted
M14 melanoma = details: 10 µM unless noted
SNB-75 CNS = details: 10 µM unless noted
SNB-19 CNS = details: 10 µM unless noted
U251 CNS = details: 10 µM unless noted
A498 renal = details: 10 µM unless noted
HL-60(TB) leukemia = details: 10 µM unless noted
CCRF-CEM leukemia = details: 10 µM unless noted
SR leukemia = details: 10 µM
OVCAR-8 ovarian = details: 10 µM unless noted
OVCAR-5 ovarian = details: 10 µM unless noted
OVCAR-4 ovarian = details: 10 µM unless noted
SK-OV-3 ovarian = details: 10 µM unless noted
IGROV1 ovarian = details: 10 µM
MDA-MB-435 melanoma = details: 10 µM unless noted
SK-MEL-2 melanoma = details: 10 µM unless noted
BT-549 breast = details: 10 µM

Measured: growth

COc1c(O)c2c3c(c1OC)-c1ccccc1CC3N(C)CC2 (stereo not given)
inactive: K-562 leukemia 92.3% | MALME-3M melanoma 105% | RXF 393 renal 133% | SF-295 CNS 99.9% | M14 melanoma 93.3% | SNB-75 CNS 82.4% | SNB-19 CNS 102% | U251 CNS 99.1% | A498 renal 116% | HL-60(TB) leukemia 112% | CCRF-CEM leukemia 98.7% | SR leukemia 75.1% | OVCAR-8 ovarian 110% | OVCAR-5 ovarian 109% | OVCAR-4 ovarian 120% | SK-OV-3 ovarian 94.2% | IGROV1 ovarian 96.8% | MDA-MB-435 melanoma 104%

C/C1=C/C(=O)O[C@@H]2C[C@@H](CC[C@H](C)/C=C\C=C\CC1)O[C@@](OCCc1ccccc1)([C@@H]1CSC(=O)N1)C2
active: MALME-3M melanoma -10.3% | RXF 393 renal -77.1% | SNB-75 CNS -62.8% | A498 renal -29.1% | OVCAR-4 ovarian -4.5% | SK-OV-3 ovarian -32.3% | IGROV1 ovarian -55.8% | BT-549 breast -43%
inactive: K-562 leukemia 36.3% | SF-295 CNS 17.7% | M14 melanoma 38.5% | SNB-19 CNS 21.5% | U251 CNS 16.4% | SK-MEL-2 melanoma 67.7% | HL-60(TB) leukemia 90.6% | CCRF-CEM leukemia 21.2% | SR leukemia 41.3% | OVCAR-8 ovarian 46.2% | OVCAR-5 ovarian 11.2% | MDA-MB-435 melanoma 16.7%

C[C@]12C[C@H](O)[C@H]3[C@@H](CCC4=CC(=O)CC[C@@]43C)[C@@H]1CC[C@@H]2O
inactive: K-562 leukemia 104% | RXF 393 renal 109% | SF-295 CNS 85.6% | M14 melanoma 98.4% | SNB-75 CNS 85.7% | SNB-19 CNS 104% | A498 renal 116% | HL-60(TB) leukemia 105% | CCRF-CEM leukemia 97.3% | SR leukemia 97.4% | OVCAR-8 ovarian 114% | OVCAR-5 ovarian 105% | OVCAR-4 ovarian 104% | SK-OV-3 ovarian 105% | IGROV1 ovarian 105% | BT-549 breast 104% | MDA-MB-435 melanoma 101%
